Assay outcomes as filed in PubChem BioAssay.
Compounds with a hit are over-represented: about 4.3% of the library has one in this group of screens.
HGIII-sPLA2 inh: Blocks human group III sPLA2 activity. Q9NZ20. QFRET BODIPY PC-A2 liposome hydrolysis, fluorescence. inhibition, % at 12.2 µM. 370,000 tested, 0.56% active. AID 743126;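 active = inhibition above mean plus 3 SD of compounds lying within the high and low control bounds, cut at about 19% in these data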;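 also: 0% = median of test compound wells and 100% = no enzyme DMSO wells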
NR3A LBD binder: NR3A (human) ligand-binding domain modulation. NR3A LBD differential scanning fluorimetry, Tm shift; 0% = protein alone, 100% = glycine-bound protein. Tm shift relative to glycine control, % at 25 µM. 340,000 tested, 2.5% active. AID 1259313;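 active = melting temperature shift of at least 10% of the positive control shift, at one fixed dose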
ADAM17 inh: inhibits human ADAM17; P78536; recombinant ADAM17, EDANS/DABCYL FRET peptide cleavage; inhibition, % at 6.95 µM; 370,000 tested, 0.83% active; AID 720648;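 active = inhibition above the mean of compounds lying between control limits plus 3 SD, set per campaign, cut at about 8.5% in these data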;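 also: 0% = DMSO-only wells as the low control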
Target sequence (P78536 215-824 limits assumed): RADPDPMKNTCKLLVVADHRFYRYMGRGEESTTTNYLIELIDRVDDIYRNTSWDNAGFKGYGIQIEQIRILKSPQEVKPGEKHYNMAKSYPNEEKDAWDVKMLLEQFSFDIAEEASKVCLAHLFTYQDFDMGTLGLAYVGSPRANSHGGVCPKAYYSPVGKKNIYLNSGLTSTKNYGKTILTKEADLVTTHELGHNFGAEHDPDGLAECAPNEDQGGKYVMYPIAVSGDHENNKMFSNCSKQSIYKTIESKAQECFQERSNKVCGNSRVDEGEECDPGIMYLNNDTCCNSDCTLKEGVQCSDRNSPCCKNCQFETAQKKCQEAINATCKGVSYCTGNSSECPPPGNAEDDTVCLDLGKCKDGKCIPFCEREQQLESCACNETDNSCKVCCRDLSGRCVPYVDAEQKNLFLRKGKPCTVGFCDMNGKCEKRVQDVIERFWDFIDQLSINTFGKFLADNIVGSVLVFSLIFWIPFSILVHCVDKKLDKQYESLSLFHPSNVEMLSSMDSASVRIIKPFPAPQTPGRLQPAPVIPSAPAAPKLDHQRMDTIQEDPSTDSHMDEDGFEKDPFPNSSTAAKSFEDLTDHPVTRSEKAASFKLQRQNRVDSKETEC
ADAM10 inh: inhibitors of human ADAM10 | AID 720582 | inhibition, % at 7 µM | 370,000 tested, 0.62% active | recombinant ADAM10, EDANS/DABCYL FRET peptide cleavage, 3 h | O14672;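 active = inhibition above a per-campaign cutoff equal to the mean of compounds falling between control-based bounds plus 3 SD, cut at about 20% in these data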;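 also: 0% = DMSO wells while the 100% control is not disclosed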
FAS-TE inh: blocks the thioesterase domain of human fatty acid synthase; inhibition, % at 15 µM; P49327; 360,000 tested, 0.67% active; recombinant FAS-TE, OMFH fluorogenic substrate, fluorescence endpoint;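 active = compounds whose normalised, plate-corrected inhibition of enzyme fluorescence in the single-dose primary screen is 50% or more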;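 also: 0% = DMSO with enzyme and 100% = substrate without enzyme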
The depositor's hits bear a star; i = inactive; x = not tested or not shown.

SMILES	HGIII-sPLA2 inh	NR3A LBD binder	ADAM17 inh	ADAM10 inh	FAS-TE inh
CC(=O)Nc1cccc(NC(=O)CSc2nccn2Cc2ccco2)c1	-5.2	14.4*	-0.9	5.4	-3.7
C/C(=N\Nc1ccc([N+](=O)[O-])cc1)c1ccc(O)cc1	-59.0	22.8*	1.6	8.7	2.5
Cc1cc(=O)[nH]c(SCC(=O)c2ccc3c(c2)NC(=O)CO3)n1	-13.5	-0.9	-5.2	-6.2	-6.0
COCC(=O)N1C[C@H]2CON(C)[C@H]2C[C@H]1c1cccc(-c2cc(Cl)cc(Cl)c2)c1	-0.8	x	-4.7	-6.5	x
Cc1cccc(NC(=O)NN(C(=O)c2ccccc2Cl)C(C)(C)C)c1	-5.1	x	0.8	0.2	x
Cc1ccc(NC(=O)c2ccc(NS(=O)(=O)c3cccc4cccnc34)cc2)cc1	x	27.9*	x	x	14.1
Cc1ccc2oc(-c3ccc(NC(=O)c4cccnc4)cc3)nc2c1	-8.2	35.1*	-5.7	-4.8	2.0
O=C(Nc1ccsn1)c1ccc(Cl)cc1Cl	-2.4	10.3*	-5.7	-1.9	-4.0
CC1(C)CC2CC(C)(CN2C(=O)COC(=O)c2cccc([N+](=O)[O-])c2)C1 (configuration not stated)	-5.7	11.2*	-0.5	-2.6	43.9
Nc1[nH]n(-c2ccccc2)c(=O)c1N=Nc1ccccc1[N+](=O)[O-]	5.6	21.0*	-2.4	-2.1	6.3
CC(C)OC(=O)c1sc2nc(-c3ccccc3)ccc2c1N	0.9	3.8	-29.4	-90.3	10.3
S=C(NN=C(C1CC1)C1CC1)Nc1ccccc1	2.0	11.2*	4.3	9.7	-6.7
O=C(N/N=C/c1ccccn1)c1sc2ccccc2c1Cl	9.1	-3.1	-1.2	-8.8	28.1
O=C(Nc1ccc(S(=O)(=O)Nc2cnc3ccccc3n2)cc1)c1cccc(OC(F)F)c1	-26.1	10.6*	-15.3	-39.4	-2.7
COC(=O)C[C@@H]1CC[C@H]2[C@@H](COc3ccc(NC(=O)Nc4ccc(C)cc4)cc3C(=O)N2C)O1	-2.0	x	-1.1	3.2	x
O=C(O)c1cc(S(=O)(=O)NCC2COc3ccccc3O2)ccc1Cl (configuration not stated)	-3.8	0.4	-1.1	-4.1	-6.7
Cc1ccccc1NC(=S)NNC(=O)c1ccoc1C	10.0	-0.8	-1.1	-2.8	-6.4
O=C(N/N=C/c1ccc2c(c1)OCO2)C(=O)Nc1ccccc1Cl	7.4	14.4*	-2.1	-11.4	-3.6
CC(C)C(=O)Nc1nnc(SCC(=O)Nc2ccc3c(c2)OCCO3)s1	-1.3	4.7	-0.7	3.3	-4.0
Cc1ccc2c(C)c(C)c(=O)n(C)c2c1	-0.8	11.2*	-9.8	-38.6	-9.8
COc1cccc(/C=C2\CC3(OC(=O)c4ccco4)CCCN2C3)c1 (configuration not stated)	0.2	x	0.3	2.2	x
O=C1/C(=C/c2ccccc2)Oc2cc(OC(=O)N3CCOCC3)ccc21	-2.3	20.5*	-2.5	-9.2	-10.5
COCCCNC(=O)CCc1nc2cccnc2n1Cc1ccccc1	5.0	0.8	-4.7	-5.5	-5.9
Cc1cccc(C(=O)Nc2ccc(C(=O)Nc3ccc(O)cc3)cc2)c1	-25.8	38.1*	-6.2	-20.1	-6.3
O=C(CSCc1ccc(C(=O)O)cc1)Nc1ccc2ccccc2c1	-0.6	-0.1	-4.7	-5.6	-7.8
SMILES	HGIII-sPLA2 inh	NR3A LBD binder	ADAM17 inh	ADAM10 inh	FAS-TE inh
CN(c1ccc(C(=O)Nc2ccccc2C(=O)N2CCCC2)cc1)S(C)(=O)=O	3.0	15.1*	-3.4	-5.4	-3.3
Cc1[nH]n(-c2ncc(-c3ccc(Cl)cc3)s2)c(=O)c1C(c1ccc(Cl)cc1)C(C#N)C#N (configuration not stated)	x	17.1*	x	x	20.8
CC(=O)CC[C@@H]1CC[C@]2(CCCN(S(=O)(=O)C3CCCCC3)C2)O1	4.8	x	-1.1	-6.4	x
O=C(Nc1ccc(C(F)(F)F)cc1)c1cc(-c2cccnc2)nc2ccc(Br)cc12	3.5	33.7*	-4.0	-1.0	28.2
O=[N+]([O-])c1ccc(/C=C/c2ccc3cccc([N+](=O)[O-])c3n2)cc1	2.7	23.2*	8.6	7.4	17.2
COc1cc(/C=N/NC(N)=S)ccc1OC(=O)c1ccc(C)cc1	-0.3	25.9*	3.0	9.7	6.8
O=C(Nc1ccc2c(c1)OCO2)NC1CCCCN(Cc2cccc(Cl)c2)C1=O (configuration not stated)	6.4	x	-5.5	-5.1	x
O=C1C[C@@H](C(=O)Nc2ccc(Cl)cc2)[C@@H](c2ccccc2)O1	-6.2	x	2.0	-0.4	x
CC(Nc1cccc2ccccc12)C(=O)N/N=C/c1ccc([N+](=O)[O-])cc1 (configuration not stated)	6.8	22.1*	-2.8	-11.2	30.6
COc1ccc(-c2noc(C3CCCN(C(=O)Nc4ccccc4)C3)n2)cc1 (configuration not stated)	-7.8	0.2	2.5	0.7	6.3
Cc1cc2c(cc1C)CSC(c1ccc3ccccc3c1O)SC2	-16.6	14.7*	-6.2	-7.1	3.1
CN1C(=O)c2cc(NC(=O)C3CCCCC3)ccc2OC[C@H]2O[C@@H](CC(=O)NC3CCCC3)CC[C@H]21	1.4	x	4.5	9.2	x
CCCCC(=O)N1CCN(C(=O)c2ccc3c(c2)nc(C)n3C2CCCC2)CC1	-3.2	x	6.2	9.1	x
O=C(NC(Cc1c[nH]c2ccccc12)c1nnc2n1CCCCC2)c1ccccc1Cl (configuration not stated)	-17.0	11.2*	-1.6	0.5	-7.7
CCOC(=O)C1=NOC(CNC(=O)C2=NOC(CNC(=O)c3c(-c4ccccc4Cl)noc3C)C2)C1 (configuration not stated)	1.5	-2.7	-10.3	-4.7	-2.4
O=C(NCCCN1CCCC1=O)c1ccc(S(=O)(=O)Nc2ccccc2F)cc1	2.7	-0.3	-1.6	-12.2	-6.4
Cc1nc(N)sc1C(=O)N/N=C/c1c[nH]c2ccccc12	0.1	24.4*	-6.0	2.7	-8.1
CCOC(=O)[C@@]12CN(C(=O)OC(C)(C)C)CC=C1N(Cc1ccc(OC)cc1)C(=O)[C@H]2CC(=O)N1CCCCC1	-0.5	x	-3.2	-7.9	x
COc1ccccc1C=NNC(=O)CSc1nc2ccccc2n1Cc1ccc(Cl)cc1	-10.2	x	7.2	12.7	x
COc1ccccc1OCCNC(=O)C1CC(=O)N(c2cccc(SC)c2)C1 (configuration not stated)	-1.7	16.8*	-0.9	-17.1	-1.9
O=C(/C=C/c1ccc(S(=O)(=O)N2CCOCC2)cc1)Nc1cc(F)ccc1F	1.0	31.7*	2.3	-11.2	9.7
Cc1cc(NC(=O)/C=C/c2cccc(Cl)c2)n(-c2nc3ccccc3[nH]2)n1	3.6	10.7*	1.9	9.9	2.6
